From PubChem BioAssay (NCATS) come the findings set out here.

Inconclusive results are not listed. Values without a mark were called inactive. Active and inactive are the calls of the source. Calls follow the shape of the dose curve; as a rule, active = well fitted inhibition curve with a large enough effect; inconclusive = small, poorly fitted or top-dose-only effect; inactive = flat fitted curve, though single readings scatter.
% is scaled to controls: 0 for no effect and ±100 for the full control effect; potency is read from the fitted curve at half-maximal effect.

The assay relates to CRL-7250. In words: Cytotoxic Profiling of Annotated Libraries Using Quantitative High-Throughput Screening (AID 1296008). Also: nearly all actives have a fitted effect of over 60% in size. Particulars: Five cell lines viability, CellTiter-Glo ATP luminescence, 48-72 h; max response: active compounds read low. The method in brief:
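Cytotoxicity was measured as CellTiter-Glo ATP luminescence, read after 10 min at room temperature. Compound treatment of the cells lasted 48 or 72 hr at 37 degrees Celsius in a qHTS format.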
(ATP-based viability assays read luminescence as a measure of living cells.)
`CC(C)n1nc(C#Cc2ccccc2)c2c(N)ncnc21`: the Potency is 16.4 µM (active). On to `CCn1c(=O)c(-c2ccc(Cl)cc2Cl)cc2cnc(Nc3ccc(N4CCNCC4)c(F)c3)nc21`, for which the Potency is 1.16 µM (active). Consider `CC(=O)O[C@H]1[C@H](O)C[C@@]2(C)C(CC[C@]3(C)C2CC=C2C4CC(C)(C)CC[C@]4(C(=O)O)CC[C@]23C)C1(C)C` (stereo partly drawn), for which the max response is -14.7%. Same read-out and setting: next, `CCS(=O)c1nc(-c2cccc(OCc3ccccc3)c2)cc(C(F)(F)F)n1` (stereo not drawn): 1.1%; `CC(C)c1cc(-c2ccc(F)c3ccccc23)nc(N)n1`: 2.23%; `Cc1cc(F)ccc1[C@H]1C[C@@H](N2CCN3C(=O)CC[C@H]3C2)CCN1C(=O)N(C)[C@H](C)c1cc(C(F)(F)F)cc(C(F)(F)F)c1`: 2.7%. `O=C(Cc1c(F)cccc1F)Nc1cc(OCc2ccc(Cl)cc2)ccn1`: the max response was 3.56%. Take `Cc1ccnn1-c1ccc(C(=O)N2CCN(S(=O)(=O)c3ccc(Cl)c(C(F)(F)F)c3)CC2)cc1`: the call was inactive. In the case of `CC(C)c1ccc(NC(=O)c2cccs2)c(-c2nc3ccccc3[nH]c2=O)c1`, the max response was 4.02%. The same measure, in the same setting: next, `CC1=CC2/C=C(\C)CCC3OC(C)(C)OC3CCC(=O)C23C(=O)NC(CC(C)C)C3C1C` (stereo not drawn): 4.29%; `COc1ccccc1N1CCN(c2ncnc3n[nH]c(Br)c23)CC1`: -14.5%.

Consider `CC1(C)CCCC2(C)C1C(=O)C=C(C(=O)O)C2(O)C(=O)O` (stereo not drawn), for which the max response was -16%. Same read-out and setting: next, `Cn1ccc(NC(=O)c2cc(Oc3ccc(C(=O)N4CCC4)c(F)c3)c3c(c2)OC(C)(C)C3)n1`: 3.93%.
